# Laboratory results published in PubChem BioAssay (NCI).
# Compounds without any hit were thinned out: in the full panel of roughly 83,000, 20% have a hit.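 Method: cells in 96-well plates; compound added at one concentration; 48 h incubation; percent growth measured; values under 10 scored active.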 Values without a mark were called inactive. Calls of active or inactive are those of the source.
# System: SW-620 colon
# Experiment: NCI-60 one-dose screen, 48 h (100 = growth as untreated, 0 = no growth, -100 = all killed)
# Conditions: 10 µM unless noted
row,SMILES,growth
1,Nc1ncnc2c1N=C(c1ccc(F)cc1)CC(c1cccc(Nc3ccnc4cc(Cl)ccc34)c1)N2 (stereo not drawn),82.8%
2,Nc1nc2ccccc2c2c(=O)c3cc(Cl)ccc3sc12,117%
3,Cc1ccc(S(=O)(=O)c2nc(-c3ccccc3)oc2SCC(N)=O)cc1,104%
4,Cc1cc(C)c2c(c1)N(C)c1ncnc(-n3c(C)nc4cc(C)ccc43)c1CC2C (stereo not drawn),19.6%
5,COC(=O)c1ccc2c(c1)c1c(C)c3cnccc3c(C)c1n2C,-6.12% (active)
6,O=C(NNc1nc2cc(F)ccc2n2c(CN3CCOCC3)ccc12)c1ccccc1,-1.14% (active)
7,CCOC(=O)C/C(=N\Nc1cc(=O)[nH]c2ccc(OC)cc12)C(=O)OCC,90.3%
8,COc1ccc(/C=C(/C(=O)N2CCNCC2)c2cc(OC)c(OC)c(OC)c2)cc1O,35.1%
9,O=[N+]([O-])c1c(O)c(Cl)cc(Cl)c1Cl,115%
10,C=CC(=O)Nc1cccc(Oc2nccc(Nc3nnc(-c4ccc(Br)cc4)s3)n2)c1,96%
11,CCCCCc1ccc(S(=O)(=O)Nc2ccc3nc(N)oc3c2)cc1,76.8%
12,COc1ccc(C(O)c2cc3c(N)c(C(=O)Nc4cccc5ccccc45)sc3nc2C)cc1 (stereo not drawn),18.8%
13,COc1ccc(-c2cc(C(=O)N3N=C(c4ccc(N)cc4)CC3c3ccc(Cl)cc3)c3cc(OC)ccc3n2)cc1 (stereo not drawn),35.5%
14,O=C1c2cccnc2C(=O)c2c1c(C(=O)OCCc1ccccn1)c1ccccn21,2.3% (active)

# System: MCF7 breast
# Experiment: as above
# Conditions: 10 µM unless noted
row,SMILES,growth
1,Cn1c(=O)c2[nH]c(SC/C(=N/O)c3ccc(Br)cc3)nc2n(C)c1=O,69.1%
2,Cc1c2ncccc2nc2[nH]c3ccc(OCCN(C)C)cc3c12,3.49% (active)
3,COc1ccc(-c2cc(C(=O)N3N=C(c4ccc(N)cc4)CC3c3ccc(Cl)cc3)c3ccccc3n2)cc1 (stereo not drawn),13.9%
4,Cc1oc(-c2ccc(Cl)cc2)nc1C1=NN(C(=O)c2ccncc2)C(c2ccccc2)C1 (stereo not drawn),94%
5,Nc1cc(C(=O)O)cc(-n2c(O)c(C=C3N=c4ccccc4=N3)sc2=S)c1,94.5%
6,Nc1ncnc2c1N=C(c1ccc(F)cc1)CC(c1cccc(Nc3ccnc4cc(Cl)ccc34)c1)N2 (stereo not drawn),51.2%
7,CCNC(=O)N1CCc2c(Br)c3c(c(OC)c2C1Cc1ccc(OC)cc1)OCO3 (stereo not drawn),12.2%
8,Nc1nc2ccccc2c2c(=O)c3cc(Cl)ccc3sc12,27.2%
9,Cc1ccc(S(=O)(=O)c2nc(-c3ccccc3)oc2SCC(N)=O)cc1,96%
10,CCCN(CCSSCCNc1nc(N(C)O)nc(N(C)O)n1)c1nc(N(C)O)nc(N(C)O)n1,83.2%
11,COc1cc(C=C2C(=O)NC(=S)NC2=O)cc(CN2CCCC2)c1O,96.1%
12,Cc1cc(C)c2c(c1)N(C)c1ncnc(-n3c(C)nc4cc(C)ccc43)c1CC2C (stereo not drawn),18.7%
13,COC1/C=C/OC2(C)Oc3c(C)c(O)c4c(O)c(c(/C=N/N(c5ccccc5)c5ccccc5)c(O)c4c3C2=O)NC(=O)C(C)=C/C=C/C(C)C(O)C(C)C(O)C(C)C(OC(C)=O)C1C (stereo not drawn),32.8%
14,CN(C)Cc1cc(C(C)(C)C)cc(Br)c1O,87.9%
15,COC(=O)c1ccc2c(c1)c1c(C)c3cnccc3c(C)c1n2C,-37.1% (active)
16,CN(C)CCCn1c2c(c3cnccc3c1=O)C(=O)c1ccccc1-2,-3.97% (active)
17,O=C(NNc1nc2cc(F)ccc2n2c(CN3CCOCC3)ccc12)c1ccccc1,-6.31% (active)
18,CCOC(=O)C/C(=N\Nc1cc(=O)[nH]c2ccc(OC)cc12)C(=O)OCC,87.9%
19,COc1ccc(/C=C(/C(=O)N2CCNCC2)c2cc(OC)c(OC)c(OC)c2)cc1O,23%
20,COC(=O)[C@]1(C)CCC[C@]2(C)[C@H]3C[C@@H]4[C@H]5[C@@H]6CC/C(=N\OCC/C(N)=N/O)[C@H]5[C@@]3(CC[C@H]21)CC4(C(C)C)O6,55.9%

row,SMILES,growth
1,CC/C(=C(\c1ccc(Cl)cc1)c1ccc(OCCN2CCCCC2)cc1)c1ccc(O)cc1,3.41% (active)
2,CCN(CC)CCOc1ccc(/C(=C(\C)Cc2ccc(OC)cc2)c2ccc(OC(=O)NCc3ccccc3)cc2)cc1,20.6%
3,O=[N+]([O-])c1c(O)c(Cl)cc(Cl)c1Cl,98.8%
4,C=CC(=O)Nc1cccc(Oc2nccc(Nc3nnc(-c4ccc(Br)cc4)s3)n2)c1,70.8%
5,O=S(=O)(Nc1ccc2ccccc2c1)c1ccc(-c2cnc(C3CC3)o2)cc1,22.1%
6,CCCCCc1ccc(S(=O)(=O)Nc2ccc3nc(N)oc3c2)cc1,31.8%
7,C=CCN=c1sc(-c2ccc3ccccc3c2)cn1NC(=O)c1cc2ccc1CCc1ccc(cc1)CC2,35.9%
8,c1cc(OCCN2CCCCCC2)ccc1CNc1ccc2nc(CCC3CCCCC3)[nH]c2c1,5.67% (active)
9,CC1=C2CC/C(C)=C/CC[C@]3(C)O[C@H]3CC/C(C)=C/[C@H]2OC1,105%
10,COc1ccc(C(O)c2cc3c(N)c(C(=O)Nc4cccc5ccccc45)sc3nc2C)cc1 (stereo not drawn),11.3%
11,CCOc1ncc([N+](=O)[O-])c(OCC)n1,93.8%
12,COc1ccc(C2[C@@H](Cl)C(=O)N2c2cc(OC)c(OC)c(OC)c2)cc1Cl (stereo partly drawn),14.4%
13,CS(=O)(=O)c1ccc(-c2nc3ccccc3n2CC(=O)N/N=C/c2ccccc2)cc1,89.3%
14,CN1CCN(c2ccc(NC3=CC(=O)c4ncncc4C3=O)cc2)CC1,-64.3% (active)
15,Cn1c(=O)[nH]c(=O)c2nc3c(nc21)-c1ccccc1C3=O,87.2%
16,COc1ccc(-c2cc(C(=O)N3N=C(c4ccc(N)cc4)CC3c3ccc(Cl)cc3)c3cc(OC)ccc3n2)cc1 (stereo not drawn),38.6%
17,O=c1cc(CP(=O)(O)O)c2cc(O)c(-c3ccccc3)cc2o1,96.9%
18,O=C1c2cccnc2C(=O)c2c1c(C(=O)OCCc1ccccn1)c1ccccn21,-56.8% (active)
19,Cc1cc(C(=O)CCCC(=O)c2cc(C)c(O)c(C)c2)cc(C)c1O,86.5%
